Several values for one entry are separate records, joined by “and”; a condition that tells them apart may be missing. Identical values can stand only once.
Experiment: qHTS profiling of the MIPE4 collection as inhibitors of Plasmodium falciparum (HB3) proliferation (AID 743347);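 note: plate controls were DMSO vehicle wells for no effect and artemisinin wells for full effect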
Conditions: P. falciparum HB3 in erythrocytes, SYBR Green DNA, 72 h; at 28.5 µM (top of the series) unless noted
Excerpt: Plasmodium falciparum is a virulent malarial parasite that kills 1-2 million people worldwide each year. Transmitted by mosquitoes, the sporozoite form of the parasite enters the blood stream to infect hepatocytes, where they become merozoites that infect red blood cells (erythrocytes). Within erythrocytes, merozoites begin a […] cycle of growth and division, after which the parasite is released to infect new red blood cells. Gametocytes, which form within erythrocytes as well, circulate in the bloodstream and are ingested by the mosquito, thereby completing the life cycle. To profile malarial isolates for differential chemical responses and to identify inhibitors of malarial growth, an assay that measures P. falciparum growth and replication within erythrocytes was employed. This assay uses a DNA binding fluorescent dye (SYBR Green) to detect parasite DNA following cell lysis. Because mature erythrocytes lack DNA, only Plasmodium-derived DNA is detected.
The SYBR Green viability assay was adapted from a method described previously (Plouffe et al., 2008). For screening 3 ul culture medium was dispensed into 1536 well black clear bottom plates (Aurora Biotechnologies) using a Multidrop Combi (Thermo Fisher Scientific Inc.), 23 nL compounds in DMSO were added by a pin tool (Kalypsys), and 5 ul of erythrocytes infected with P. falciparum (0.3% parasitemia, 2.5% hematocrit final concentration) were added. The plates were incubated at 37 C in a humidified incubator in 5% CO2 for 72 h, and 2 ul lysis buffer (20 mM Tris HCl, 10 mM EDTA, 0.16% saponin, 1.6% triton X, 10X SYBR Green I supplied as 10,000X […] by Invitrogen) was added to each well. The plates were mixed for 25 sec with gentle shaking and incubated overnight at room temperature in the dark. The following morning, fluorescence intensity at 485(14) nm excitation and 535(25) nm emission wavelengths was measured on an EnVision (Perkin Elmer) plate reader. Plate reads were normalized relative to the control inhibitor (0.29 uM artemisinin) and vehicle (DMSO) wells present on each plate and then corrected by an algorithm using vehicle-only control plates at the beginning and end of the compound plate stack.

Compared with Cc1cn[nH]c1, Cc1oncc1C(=O)Nc1ccc(C(F)(F)F)cc1 is higher in growth, % of control: 8.35% for the first, 10.6% for the second.

Compared with CCn1c(-c2nonc2N)nc2c(C#CC(C)(C)O)ncc(OC[C@H]3CCCNC3)c21, CCCc1nn(C)c2c(=O)[nH]c(-c3cc(S(=O)(=O)N4CCN(C)CC4)ccc3OCC)nc12 is higher in growth, % of control: 3.2% for the first, 24.6% for the second.

Compared with Cc1cccc(-c2[nH]c(C(C)(C)C)nc2-c2ccc3nccnc3c2)n1, NC(=O)c1ccc(-c2nc(-c3ccc4c(c3)OCCO4)c(-c3ccccn3)[nH]2)cc1 is higher in growth, % of control: 6.8% for the first, 12.9% for the second.

Going from Nc1nc2[nH]cc(CCc3ccc(C(=O)N[C@@H](CCC(=O)O)C(=O)O)cc3)c2c(=O)[nH]1 to CN(C)c1ccc(Nc2nc(N)n(C(=O)c3c(F)cccc3F)n2)cc1, the growth, % of control falls from 139% to 6.51%.

Going from Cc1cc2c(F)c(Oc3ncnn4cc(OC[C@@H](C)O)c(C)c34)ccc2[nH]1 to Cn1c(=O)c(F)c(Nc2ccc(I)cc2F)c2c(=O)n(C[C@@H](O)CO)cnc21, the growth, % of control falls from 76.7% to 7.31%.

Compared with CCc1cncnc1N1CCN(Cc2nc3ccc(C(F)(F)F)cc3[nH]2)CC1, O=c1[nH]c(-c2ccc(C(F)(F)F)cc2)nc2c1CSCC2 is higher in growth, % of control: 15.6% for the first, 86.7% for the second.

Compared with CN[C@@H](C)C(=O)N[C@H]1CCCC[C@H]2CC[C@@H](C(=O)N[C@@H](c3ccccc3)c3cn(CCCCc4ccc(CCCCn5cc([C@@H](NC(=O)[C@@H]6CC[C@@H]7CCCC[C@H](NC(=O)[C@H](C)NC)C(=O)N76)c6ccccc6)nn5)cc4)nn3)N2C1=O, O=C(O)[C@@H](c1ccc(OCc2ccc3ccccc3n2)cc1)C1CCCC1 is higher in growth, % of control: 3.6% for the first, 84.3% for the second.

Going from Cc1[nH]c(=O)c(C#N)cc1-c1ccc2nccn2c1 to Cn1cc(-c2ccc3nnc(C(F)(F)c4ccc5ncccc5c4)n3n2)cn1, the growth, % of control falls from 68.7% to 35.2%.

First: C[C@]1(c2nc3c(C(N)=O)cccc3[nH]2)CCCN1
Second: NC(=O)c1ccc(I)c([N+](=O)[O-])c1
The growth, % of control of the first is lower: 88.5% for the first, 96% for the second.

First: COc1ccc(-c2ccc3c(N4CCOC[C@H]4C)nc(N4CCOC[C@H]4C)nc3n2)cc1CO
Second: CN(C(=O)c1ccc(F)cc1C(F)(F)F)C1CCN(c2nnc(-c3ccnn3C)c3ccccc23)CC1
The growth, % of control of the first is lower: 7.68% for the first, 21.1% for the second.

First: N[C@@H]1CONC1=O
Second: O=C1CCC(N2C(=O)c3ccccc3C2=O)C(=O)N1 (stereo not given)
The growth, % of control of the first is higher: 650% for the first, 114% for the second.

First: N#Cc1ccc(C(c2ccc(C#N)cc2)n2cncn2)cc1
Second: Nc1ccc(S(=O)(=O)Nc2ccnn2-c2ccccc2)cc1
The growth, % of control of the first is higher: 101% for the first, 94.4% for the second.

Going from Cc1cc(SCc2sc(-c3ccc(C(F)(F)F)cc3)nc2C)ccc1OCC(=O)O to Cc1cc(-c2ccc(CC(=O)Nc3ccc(-c4cccnc4)cc3)cc2)ccn1, the growth, % of control falls from 96.6% to 63.6%.

Going from OCCC#Cc1nc(-c2ccc(F)cc2)c(-c2ccncc2)n1CCCc1ccccc1 to CCC(C)N(C)C(=O)c1cc2ccccc2c(-c2ccccc2Cl)n1 (stereo not given), the growth, % of control rises from 7.31% to 53.6%.

Going from Cc1c(C)c2c(c(C)c1O)CCC(C)(COc1ccc(CC3SC(=O)NC3=O)cc1)O2 (stereo not given) to CN(C)c1ccc(C2Nc3ccc4ccccc4c3C3=C2C(=O)CC(C)(C)C3)cc1Br (stereo not given), the growth, % of control rises from 62.4% to 78%.

Going from CCOc1cc(N2CCC(O)CC2)ccc1Nc1ncc2c(n1)N(C)c1ccccc1C(=O)N2C to CCC(C)n1ncn(-c2ccc(N3CCN(c4ccc(OC[C@H]5CO[C@](Cn6cncn6)(c6ccc(Cl)cc6Cl)O5)cc4)CC3)cc2)c1=O (stereo not given in full), the growth, % of control falls from 5.43% to 4.47%.

First: O=C1CCc2cc(OCCCCc3nnnn3C3CCCCC3)ccc2N1
Second: CCOc1ccc(Cc2cc([C@@H]3O[C@H](CO)[C@@H](O)[C@H](O)[C@@H]3O)ccc2Cl)cc1
The growth, % of control of the first is lower: 104% for the first, 505% for the second.

Compared with CCN(CC)CCCC(C)Nc1nc(C)cc(Nc2ccc3nc(C)cc(N)c3c2)n1 (stereo not given), CC(C)(C)OC(=O)CN(Cc1ccc(Cl)cc1)Cc1ccc([N+](=O)[O-])s1 is higher in growth, % of control: 20% for the first, 51.3% for the second.

Going from COc1ccccc1-c1cccc(-c2c(O)c3cc(C#N)c(Cl)cc3[nH]c2=O)c1 to S=C(NCc1ccc2c(c1)OCO2)N1CCN(c2ncnc3c2oc2ccccc23)CC1, the growth, % of control rises from 14.1% [at 57.5 µM] to 30.4% [at 57.5 µM].

In the case of C[C@]12CC[C@H](O)CC1=CC[C@@H]1[C@H]2CC[C@]2(C)C(c3cccnc3)=CC[C@H]12, the growth, % of control is reported as 9.4% [at 9.64 µM].

For COc1ccc([C@@H]2CC(=O)c3c(O)cc(O[C@@H]4O[C@H](CO[C@@H]5O[C@@H](C)[C@H](O)[C@@H](O)[C@@H]5O)[C@@H](O)[C@H](O)[C@@H]4O)cc3O2)cc1O, the growth, % of control was 92% and 93.5%.

Source: PubChem BioAssay (NCATS)
